# Assay outcomes (PubChem BioAssay)
# TDP1 cell noCPT: qHTS for Inhibitors of human tyrosyl-DNA phosphodiesterase 1 (TDP1): qHTS in cells in absence of CPT | 420,000 compounds, 15% hits | DT40 Tdp1-/- hTDP1 cells, no CPT, ATP luminescence, 48 h | AID 686978, 2013 | Potency, µM (titrated, usually from 46.2 µM), most hits filed as inhibitors; note: nearly all actives have a fitted effect of over 55% in size
#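 No-CPT arm: Tdp1-/-;hTDP1 DT40 cells (400/well) plus compounds, incubated ≥48 hr at 37 °C. Readout CellTiter-Glo luminescence.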
# HT1080-NT tox: qHTS for induction of synthetic lethality in tumor cells producing 2HG: qHTS for the HT-1080-NT fibrosarcoma cell line. HT-1080-NT fibrosarcoma viability, CellTiter-Glo ATP luminescence, 48 h. Potency, µM (series often up to 46.1 µM), usual class: cytotoxic. 360,000 compounds, 1.6% hits;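 note: NT is the 2HG producing partner of a matched IDH1 knockdown line; nearly all actives have a fitted effect of over 55% in size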
#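 Read-out is CellTiter-Glo luminescence after 10 minutes at room temperature, following 48 hours' compound treatment of HT-1080-NT cells (750 cells/well, RPMI, 5% FBS, 37 degrees C).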
# TDP1 cell CPT: qHTS for Inhibitors of human tyrosyl-DNA phosphodiesterase 1 (TDP1): qHTS in cells in presence of CPT | Potency, µM (highest dose often 46.2 µM), actives largely listed as inhibitors | 420,000 compounds, 12% hits | chicken DT40 Tdp1-/-;hTDP1 cells + 20 nM CPT, ATP luminescence, 48 h; note: nearly all actives have a fitted effect of over 55% in size
#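 Cell growth measured by CellTiter-Glo luminescence after a minimum 48 h, 37 C compound exposure with 20 nM CPT in Tdp1-knockout DT40 cells stably expressing hTDP1, seeded 400/well; qHTS titration format.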
# HT1080 IDH1KD tx: qHTS for induction of synthetic lethality in tumor cells producing 2HG: qHTS for the HT-1080-IDH1KD cell line | HT-1080 IDH1 knockdown viability, ATP luminescence, 48 h | Potency, µM (series often up to 46.1 µM), most hits filed as cytotoxic | 360,000 compounds, 2% hits
#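 Using the IDH1-knockdown HT-1080 line run in the same batch and compound series as the NT line, viability after 48 h at 37 °C was determined by CellTiter-Glo luminescence and expressed as % activity.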
# IL1B secr inh: qHTS for Inhibitors of Inflammasome Signaling: IL-1-beta AlphaLISA Primary Screen; THP-1 LPS/ATP IL-1B secretion, AlphaLISA, 16 h; hits give low values; 360,000 compounds, 4.7% hits; activity change, % at 57.5 µM; in the data active = activity change below about -50%; inconclusive = mostly about -30% to -49%
#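 Secreted IL-1B measured by AlphaLISA bead assay after 16 h compound exposure of THP-1 cells; compounds (final up to 57.5 uM) added 1 h before LPS (250 ng/mL) and ATP (1.25 mM) stimulation; lower signal means less secretion.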
# Numbers stand for hits; 0 = inactive; ? = inconclusive; - = not tested or not shown; [ ] = another dose, or the depositor's remark. Rows were chosen to be rich in hits. Some 19% of all compounds tested hit in one or more screens of this group. Unless noted, calls come from the whole dose curve; as a rule, active = well fitted curve in the direction sought with a large enough effect; inconclusive = small, poorly fitted or top-dose-only effect, or another doubt; inactive = no such curve, though single readings can be large; an effect the other way counts as inactive or inconclusive.
SMILES,TDP1 cell noCPT,HT1080-NT tox,TDP1 cell CPT,HT1080 IDH1KD tx,IL1B secr inh
CCN(CC)S(=O)(=O)c1cc(C(=O)Oc2cccc(-c3cnc4ccccc4n3)c2)ccc1Br,18.4µM,0,?,0,0
Cc1ccc(C(=O)NC(=S)Nc2ccccc2N2CCCC2)cc1[N+](=O)[O-],18.4µM,0,16.4µM,0,0
CCCCCCCN1C(Nc2ccccc2)=NC[C@@H]1Cc1ccccc1,18µM,?,?,?,0
O=C(NCc1ccccc1)c1ccc([N+](=O)[O-])cc1,0,0,0,0,0
CC[N+]1(CC(=O)c2ccc(Br)cc2)CCCCC1,0,-,0,-,-
CSc1ccc(CCNC(=O)Cn2ccc3cc(S(=O)(=O)N4CCCCCC4)ccc32)cc1,?,-,14.6µM,-,-
CC(O)(COc1ccccc1)c1ccc2c(c1)CN(C/C=C/c1ccco1)CCO2 (stereo unspecified),?,-,0[9.04 µM],-,-
COCCn1nnnc1CN(Cc1cc2cc(OC)c(OC)cc2[nH]c1=O)C1CCCC1,0,0,0,0,0
COc1ccc(C)c2sc(=NC(=O)c3cccc(N4C(=O)CCC4=O)c3)n(C)c12,0,0,0,0,0
C=CC[C@@H](Cc1ccc(F)cc1)C(=O)OC[C@@H]1CCCN1C(=O)[C@H](CC=C)CC(=O)NCCO,?,0,?,0,0
CCOc1ccc(CCN2C(=S)N([C@@H](Cc3ccccc3)CN3CCCC3CN3C(=S)NC[C@@H]3Cc3ccccc3)C[C@@H]2Cc2ccc(O)cc2)cc1 (stereo partly specified),23µM,0,21µM,0,0
Cc1nc(Nc2nc3ccccc3o2)nc(C)c1C,0,0,0,0,?
S=C(NCc1ccco1)N1CCN(c2nc(-c3ccc(Cl)cc3)cs2)CC1,?,?,?,?,-60.7
COc1ccc(N2CCN(C(=O)c3cn(C4CCCCC4)c(=O)c4c3c3ccccc3n4C)CC2)cc1,21µM,-,23µM,-,-
CC(C)(C)C(=O)Nc1ccc(N=Nc2ccccc2)cc1,0,0,0,0,?
CCOc1cc(-c2noc(-c3ccncc3)n2)cc(Br)c1OC,16.4µM,?,?,?,0
CCCOc1ccc(/C=N/Nc2cc(N3CCOCC3)ncn2)c(O)c1,10.3µM,?,?,3.66µM,0
COc1cc(C(=O)NNC(=S)NC(=O)c2ccc(F)cc2)cc(OC)c1OC,?,0,29µM,?,0
CC(C)c1nc(SCC(=O)NC2CCCC2)c2ccccc2n1,?,0,0,0,?
CCCn1c(O)c(N=NC(=O)c2cccnc2)c2cc(Br)ccc21,?,18.4µM,16.4µM,0,0
O=Cc1ccc(O)c2ncccc12,0.58µM,2.3µM,0.65µM,3.7µM,-98
CC1=C(C)/C(=N\OS(=O)(=O)c2ccc(C)cc2)C=CC1=O,0.651µM,13µM,0.581µM,6.51µM,-102.8
NNC(=O)c1cc2cc3ccccc3nc2s1,?,?,5.17µM,?,0
Cn1c(-n2cccc2)c(-c2c(-c3ccc(F)cc3)[nH]c3c2c(=O)n(C)c(=O)n3C)c(=O)n(C)c1=O,0,-,0,-,-
COc1c2ccoc2c(OC(C)=O)c2oc(C)cc(=O)c12,?,0,0,0,-51
Cc1cc(SCNC(=O)c2ccccc2)nc(C(C)C)n1,0,0,0,0,0
Cc1ccc(C)c(NC(=O)COC(=O)c2ccc(S(=O)(=O)N3CCCC3)cc2)c1,0,0,0,0,0
COc1ccc(S(=O)(=O)N(C)C[C@H]2Oc3ccc(NC(=O)Nc4ccccc4)cc3C(=O)N([C@H](C)CO)C[C@@H]2C)cc1,?,0,?,0,0
CC(C)C(NC(=O)c1ccc(C(C)(C)C)cc1)C(=O)Nc1cccc(S(N)(=O)=O)c1 (stereo unspecified),0,?,0,0,-52
COC(=O)c1ccc(NC(=O)CCc2c(C)nc3c(c(C)nn3C(C)(C)C)c2C)cc1,18.4µM,-,?,-,-
